Data as given in PubChem BioAssay (NCI).
Compounds without any hit were thinned out: in the full panel of roughly 79,000, 15% have a hit. A number with no mark means an inactive call. Calls of active or inactive are those of the source. Rule as the data show it: active = growth inhibition above about 70%; inactive = the rest.

test: NCI Yeast Anticancer Drug Screen. Data for the rad50 strain (AID 155);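 also: 0% = growth of vehicle-only cultures of the same strain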; conditions: S. cerevisiae rad50 strain growth inhibition; at 3.7 µM; stronger effect = higher value
Procedure, shortened: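 Cells are treated with compound, grown, and their growth is then scored against vehicle-only cultures of the same repair-deficient yeast strain.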

SMILES | growth inhibition
CC(CN(C)C)C(=O)/C=C/c1ccc(Cl)c(Cl)c1 (configuration not stated) | -3%
CCCCCCNCCCNc1c2cc(OC)ccc2nc2cccc([N+](=O)[O-])c12 | 15%
NC(=S)N1N=C2c3ccccc3CC[C@H]2[C@@H]1c1ccc(Cl)cc1 | -2%
C/C(=N/NC(=S)Nc1ccccc1C)c1ccccn1 | 5%
O=C1/C(=C/c2ccc(Cl)c(Cl)c2)CNC/C1=C\c1ccc(Cl)c(Cl)c1 | 20%
CC(C)OP(=O)(OC(C)C)C(=NCCO)NNc1ccc([N+](=O)[O-])cc1 | -3%
N#CCC(=O)N/N=C(\c1ccccc1)C(c1ccccc1)C1(O)C(=O)Nc2c(Cl)ccc(Cl)c21 (configuration not stated) | 0%
CC(C)(CN1CCCCC1)C(=O)CC(SCCS(=O)(=O)O)c1ccccc1 (configuration not stated) | 4%
COC1=CCC23C(=O)C=CC(=O)C2(C1)C(=O)c1ccccc1C3=O (configuration not stated) | -47%
CCCCN(CCCC)c1ccc(N=Nc2ccc(S(=O)(=O)O)cc2)cc1 | 14%
c1ccc2nc3c(nc2c1)sc1ccccc13 | 75% (active)
O=C1c2ccccc2-c2ccc(N=Cc3ccccc3)cc21 | -11%
CNC(=S)N/N=C(/C)CCC/C(C)=N/NC(=S)NC | 67%
Nc1ccc(/C=C/c2ccc3cccnc3c2)cc1 | 29%
COc1ccc2c3c1OC(C)C31CC(=O)CCC1CC2 (configuration not stated) | 1%
CCOC(=O)Nc1ccc(C)c(NC(=O)OCC)c1 | 6%
CCN(CC)CCNc1ccc2nc(C)n3c4ccc(OC)cc4c(=O)c1c23 | 45%
C[N+](C)([O-])CCCNc1c2ccccc2nc2cccc([N+](=O)[O-])c12 | 68%

SMILES | growth inhibition
O=C(c1cc(=O)c2ccc(O)cc2o1)c1ccc(Cl)cc1Cl | -16%
CCCNC(=O)OCc1c(COC(=O)NCCC)c(-c2ccc(Cl)c(Cl)c2)n2c1CCC2 | -43%
O=C(Cc1ccccc1)NN1C(=O)C(Cl)C1c1cc(Br)cc(Br)c1O (configuration not stated) | 20%
CCOC(=O)C(Cc1c2ccccc2cc2ccccc12)(NC(C)=O)C(=O)OCC | -16%
O=[N+]([O-])/C=C/c1cc2ccc3ccccc3c2[nH]1 | 70% (active)
Fc1ccc(Nc2ccc3ccccc3c2)cc1 | -48%
O=S1(=O)CCC2=CC(C(F)(F)F)=CC(C(F)(F)F)=CN21 | 71% (active)
O=C(Cc1ccccc1)NNc1nc(NNC(=O)c2ccncc2)nc(Nc2ccc([N+](=O)[O-])cc2)n1 | 9%
CCCCS/C(=C(/C#N)C(N)=O)c1cc2c([nH]1)CCCC2 | 23%
O=C(O)c1ccccc1C(=O)OC1CCc2ccccc2C1 (configuration not stated) | 0%
CCOC(=O)/C(=C\c1cccc(C)c1)C(C)=O | -8%
NC(=S)N/N=C1\c2ccccc2CCC1CCC1(O)CCc2ccccc2C1=O (configuration not stated) | 19%
Cc1cccc2c(Cl)c3cccc(C)c3nc12 | 10%
CC(C)OC(=O)NNc1c(Cl)cc(Cl)cc1Cl | 7%
Nc1ccc2c(c1)C(=O)c1c(F)cccc1-2 | 11%
N#CSCC1COc2ccccc2O1 (configuration not stated) | 1%
Cc1ccc(S(=O)(=O)NC(=O)C2C(=O)CC3(CCCCC3)CC2=O)cc1 | -6%
CC1=NN(C(=O)c2ccccc2O)C(=O)/C1=C/c1ccco1 | 17%

same assay, conditions: S. cerevisiae rad50 strain growth inhibition; at 5.0 µM (retest, dose inferred, filed as 0.5); stronger effect = higher value

SMILES | growth inhibition
CC(CN(C)C)C(=O)/C=C/c1ccc(Cl)c(Cl)c1 (configuration not stated) | -9%
CCCCCCNCCCNc1c2cc(OC)ccc2nc2cccc([N+](=O)[O-])c12 | 35%
NC(=S)N1N=C2c3ccccc3CC[C@H]2[C@@H]1c1ccc(Cl)cc1 | -20%
C/C(=N/NC(=S)Nc1ccccc1C)c1ccccn1 | 9%
O=C1/C(=C/c2ccc(Cl)c(Cl)c2)CNC/C1=C\c1ccc(Cl)c(Cl)c1 | 19%
CC(C)OP(=O)(OC(C)C)C(=NCCO)NNc1ccc([N+](=O)[O-])cc1 | 8%
N#CCC(=O)N/N=C(\c1ccccc1)C(c1ccccc1)C1(O)C(=O)Nc2c(Cl)ccc(Cl)c21 (configuration not stated) | 7%
CC(C)(CN1CCCCC1)C(=O)CC(SCCS(=O)(=O)O)c1ccccc1 (configuration not stated) | 10%
COC1=CCC23C(=O)C=CC(=O)C2(C1)C(=O)c1ccccc1C3=O (configuration not stated) | 19%
CCCCN(CCCC)c1ccc(N=Nc2ccc(S(=O)(=O)O)cc2)cc1 | 63%
c1ccc2nc3c(nc2c1)sc1ccccc13 | 54%
O=C1c2ccccc2-c2ccc(N=Cc3ccccc3)cc21 | 8%
CNC(=S)N/N=C(/C)CCC/C(C)=N/NC(=S)NC | 40%
Nc1ccc(/C=C/c2ccc3cccnc3c2)cc1 | 5%
COc1ccc2c3c1OC(C)C31CC(=O)CCC1CC2 (configuration not stated) | 13%
CCOC(=O)Nc1ccc(C)c(NC(=O)OCC)c1 | 22%
CCN(CC)CCNc1ccc2nc(C)n3c4ccc(OC)cc4c(=O)c1c23 | 84% (active)
C[N+](C)([O-])CCCNc1c2ccccc2nc2cccc([N+](=O)[O-])c12 | 63%

SMILES | growth inhibition
O=C(c1cc(=O)c2ccc(O)cc2o1)c1ccc(Cl)cc1Cl | 23%
CCCNC(=O)OCc1c(COC(=O)NCCC)c(-c2ccc(Cl)c(Cl)c2)n2c1CCC2 | 21%
O=C(Cc1ccccc1)NN1C(=O)C(Cl)C1c1cc(Br)cc(Br)c1O (configuration not stated) | 13%
CCOC(=O)C(Cc1c2ccccc2cc2ccccc12)(NC(C)=O)C(=O)OCC | -8%
O=[N+]([O-])/C=C/c1cc2ccc3ccccc3c2[nH]1 | 63%
Fc1ccc(Nc2ccc3ccccc3c2)cc1 | -1%
O=S1(=O)CCC2=CC(C(F)(F)F)=CC(C(F)(F)F)=CN21 | 38%
O=C(Cc1ccccc1)NNc1nc(NNC(=O)c2ccncc2)nc(Nc2ccc([N+](=O)[O-])cc2)n1 | 8%
CCCCS/C(=C(/C#N)C(N)=O)c1cc2c([nH]1)CCCC2 | 16%
O=C(O)c1ccccc1C(=O)OC1CCc2ccccc2C1 (configuration not stated) | -12%
CCOC(=O)/C(=C\c1cccc(C)c1)C(C)=O | 20%
NC(=S)N/N=C1\c2ccccc2CCC1CCC1(O)CCc2ccccc2C1=O (configuration not stated) | 2%
Cc1cccc2c(Cl)c3cccc(C)c3nc12 | 13%
CC(C)OC(=O)NNc1c(Cl)cc(Cl)cc1Cl | 18%
Nc1ccc2c(c1)C(=O)c1c(F)cccc1-2 | -129%
N#CSCC1COc2ccccc2O1 (configuration not stated) | -5%
Cc1ccc(S(=O)(=O)NC(=O)C2C(=O)CC3(CCCCC3)CC2=O)cc1 | 10%
CC1=NN(C(=O)c2ccccc2O)C(=O)/C1=C/c1ccco1 | 11%
